These results are taken from ChEMBL document CHEMBL1201862, “PubChem BioAssay data set” (2004).

Each structure is given as a SMILES string. About 4,000 (1%) of roughly 390,000 compounds were called active. About 7% were inconclusive and are not listed. The calls are words filed in the database; no cut-off is given here. Many of the other results were omitted from the sample, so actives are more common in it than they were.

In this experiment the target is T1, DNA polymerase iota (Homo sapiens) (UniProt Q9UNA4).
T1 sequence (whole entry): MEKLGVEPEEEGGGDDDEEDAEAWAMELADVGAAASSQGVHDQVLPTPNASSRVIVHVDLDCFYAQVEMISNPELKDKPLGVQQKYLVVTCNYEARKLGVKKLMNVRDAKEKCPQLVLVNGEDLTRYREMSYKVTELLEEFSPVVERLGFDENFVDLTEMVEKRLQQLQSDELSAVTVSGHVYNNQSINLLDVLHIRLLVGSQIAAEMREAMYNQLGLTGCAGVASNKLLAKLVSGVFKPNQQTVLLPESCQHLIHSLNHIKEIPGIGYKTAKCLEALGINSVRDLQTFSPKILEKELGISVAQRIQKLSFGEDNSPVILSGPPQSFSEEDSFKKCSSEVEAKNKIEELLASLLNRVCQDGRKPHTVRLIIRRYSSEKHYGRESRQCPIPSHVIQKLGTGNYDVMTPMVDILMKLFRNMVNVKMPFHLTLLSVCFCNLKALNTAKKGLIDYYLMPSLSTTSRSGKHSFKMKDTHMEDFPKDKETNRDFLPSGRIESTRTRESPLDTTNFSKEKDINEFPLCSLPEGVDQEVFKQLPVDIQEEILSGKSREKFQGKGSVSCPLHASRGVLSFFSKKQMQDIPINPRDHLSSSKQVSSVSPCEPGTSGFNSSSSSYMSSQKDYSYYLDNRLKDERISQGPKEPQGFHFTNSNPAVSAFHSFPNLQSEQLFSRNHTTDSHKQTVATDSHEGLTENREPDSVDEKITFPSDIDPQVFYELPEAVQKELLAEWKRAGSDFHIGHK
As to the kind of experiment: qHTS for Inhibitors of Polymerase Iota. [Related pubchem assays (depositor defined):AID588623]. In kind it is functional.
In the case of `COc1ccc(OC)c(/C=C/c2cccc3c2N(CCCCI)C=S3/C=C/c2cc(OC)ccc2OC)c1` (configuration not stated), the Potency is 70.8 µM (active).

With `Cl.NC(CCC(=O)O)C(=O)O` (configuration not stated), the Potency entry is “inactive”.
